Experiment [1] deals with human Janus Kinase 2 (Jak2), JAK2 (gene 3717) (UniProt O60674). Description: NVS_ENZ_hJak2: NovaScreen (NVS) Enzymatic Assay for human Janus Kinase 2 (Jak2) (AID 2283169). The gist of the method: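 Cell-free recombinant human JAK2 enzyme activity assay, fluorescence/electrophoretic mobility shift read 1 h after dosing. Screened in duplicate at 25 uM, then concentration-response up to 50 uM; activity as signal loss relative to DMSO.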

Experiment [2] concerns the target Collagenase 3 (Homo sapiens) (UniProt P45452). Nature of the experiment: NVS_ENZ_hMMP13: NovaScreen (NVS) Enzymatic Assay for human Matrix Metalloproteinase-13 (MMP13) (AID 2283182). The gist of the method: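 Recombinant MMP13 cleaving fluorescent substrate, cell-free, measured 1 h after dosing. Primary duplicate screen at 25 uM; actives tested in concentration-response up to 50 uM; loss of signal relative to DMSO.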

Experiment [3] concerns the target human Matrix Metalloproteinase-7 (MMP7), MMP7 (gene 4316) (UniProt P09237). Description: NVS_ENZ_hMMP7: NovaScreen (NVS) Enzymatic Assay for human Matrix Metalloproteinase-7 (MMP7) (AID 2283183). The gist of the method:
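Cell-free fluorescence enzymatic assay read 1 h after compound addition, activity loss analyzed against DMSO. Primary duplicate testing at 25 uM; compounds meeting threshold rerun in singleton concentration-response up to 50 uM.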

The target of experiment [4] is human Matrix Metalloproteinase-2 (MMP2), MMP2 (gene 4313) (UniProt P08253). Nature of the experiment: NVS_ENZ_hMMP2: NovaScreen (NVS) Enzymatic Assay for human Matrix Metalloproteinase-2 (MMP2) (AID 2283184). An outline of the steps:
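Cell-free recombinant MMP2 activity with a fluorescent substrate, read 1 h after dosing. Primary screen in duplicate at 25 uM; actives then run in concentration series; loss of signal fitted versus DMSO.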

Experiment [5] addresses human c-Jun N-terminal Kinases (JNK2), MAPK9 (gene 5601) (UniProt P45984). Nature of the experiment: NVS_ENZ_hJNK2: NovaScreen (NVS) Enzymatic Assay for human c-Jun N-terminal Kinases (JNK2) (AID 2283171). The gist of the method: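 Cell-free recombinant human JNK2 activity assay; fluorescent substrate and product separated by electrophoretic mobility shift, read 1 h after dosing. Primary duplicate screen at 25 uM; actives run in concentration-response up to 50 uM, relative to DMSO.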

Experiment [6] addresses Mitogen-activated protein kinase 3 (Homo sapiens) (UniProt P27361). Description: NVS_ENZ_hMAPK3: NovaScreen (NVS) Enzymatic Assay for human Mitogen-Activated Protein Kinase 3 (MAPK 3) (AID 2283177). The gist of the method:
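Cell-free enzymatic assay with recombinant protein and specific substrate; fluorescence and electrophoretic mobility shift read-out 1 h after dosing. Primary screen duplicate at 25 uM; actives then run in concentration-response up to 50 uM, loss of signal versus DMSO.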

Experiment [7] addresses human MAP Kinase-Activated Protein Kinase 2 (MAPKAPK2), MAPKAPK2 (gene 9261) (UniProt P49137). Nature of the experiment: NVS_ENZ_hMAPKAPK2: NovaScreen (NVS) Enzymatic Assay for human MAP Kinase-Activated Protein Kinase 2 (MAPKAPK2) (AID 2283178). The gist of the method: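 Cell-free recombinant human MAPKAPK2 activity measured by fluorescence with electrophoretic mobility shift separation of substrate and product, 1 hr after dosing. Loss of signal versus DMSO; primary screen at 25 uM, concentration-response up to 50 uM.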

For experiment [8], the target named is human LYN Proto-Oncogene, Src family Tyrosine Kinase (LynA), LYN (gene 4067) (UniProt P07948). Description: NVS_ENZ_hLynA: NovaScreen (NVS) Enzymatic Assay for human LYN Proto-Oncogene, Src family Tyrosine Kinase (LynA) (AID 2283173). The gist of the method:
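Recombinant kinase with fluorescent substrate; product separated from substrate by electrophoretic mobility shift and read 1 h after dosing. Duplicate screen at 25 uM, then concentration-response up to 50 uM; activity scored as signal loss against DMSO.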

Molecules are shown by their SMILES. Records with an inconclusive call do not appear. Activity calls are given as the source filed them. How the source made its calls: active means hit-call score of the fitted dose curve at least 0.9, where 1 is the maximum; inconclusive means response in the unintended direction; inactive means score below 0.9.

Chain of Mitogen-activated protein kinase 3 (Homo sapiens) (P27361 whole entry, looked up): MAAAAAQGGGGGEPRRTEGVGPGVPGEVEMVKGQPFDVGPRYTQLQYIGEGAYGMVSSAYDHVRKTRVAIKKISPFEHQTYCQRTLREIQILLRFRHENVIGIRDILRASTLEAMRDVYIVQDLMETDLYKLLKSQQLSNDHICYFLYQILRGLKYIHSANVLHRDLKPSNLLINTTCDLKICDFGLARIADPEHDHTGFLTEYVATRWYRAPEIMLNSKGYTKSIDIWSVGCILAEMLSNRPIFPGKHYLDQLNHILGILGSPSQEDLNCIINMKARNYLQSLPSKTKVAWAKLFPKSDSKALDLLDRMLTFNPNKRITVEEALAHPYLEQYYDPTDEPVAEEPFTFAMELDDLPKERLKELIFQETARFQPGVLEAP
Chain of human Matrix Metalloproteinase-7 (MMP7), MMP7 (gene 4316) (P09237 whole entry, looked up): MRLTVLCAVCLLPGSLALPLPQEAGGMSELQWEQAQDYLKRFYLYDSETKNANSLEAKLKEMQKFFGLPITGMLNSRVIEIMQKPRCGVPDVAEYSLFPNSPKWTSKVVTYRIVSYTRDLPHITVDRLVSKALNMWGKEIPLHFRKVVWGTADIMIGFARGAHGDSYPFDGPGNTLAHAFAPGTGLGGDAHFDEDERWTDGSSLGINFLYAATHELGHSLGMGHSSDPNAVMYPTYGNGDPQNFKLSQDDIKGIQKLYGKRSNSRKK
Chain of human LYN Proto-Oncogene, Src family Tyrosine Kinase (LynA), LYN (gene 4067) (P07948 whole entry, looked up): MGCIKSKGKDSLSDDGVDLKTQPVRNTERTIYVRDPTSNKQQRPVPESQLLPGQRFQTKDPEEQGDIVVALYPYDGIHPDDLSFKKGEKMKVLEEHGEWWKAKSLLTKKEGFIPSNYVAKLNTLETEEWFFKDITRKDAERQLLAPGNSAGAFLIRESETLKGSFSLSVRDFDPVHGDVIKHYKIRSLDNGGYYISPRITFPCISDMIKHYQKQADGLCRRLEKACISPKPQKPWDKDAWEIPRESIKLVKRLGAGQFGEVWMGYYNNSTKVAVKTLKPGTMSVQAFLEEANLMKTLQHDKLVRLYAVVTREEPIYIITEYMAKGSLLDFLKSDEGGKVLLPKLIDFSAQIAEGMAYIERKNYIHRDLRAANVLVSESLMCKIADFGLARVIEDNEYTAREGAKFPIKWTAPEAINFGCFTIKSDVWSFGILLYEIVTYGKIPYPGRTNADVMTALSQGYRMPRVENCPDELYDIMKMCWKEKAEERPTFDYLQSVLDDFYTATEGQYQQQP
Chain of human Janus Kinase 2 (Jak2), JAK2 (gene 3717) (O60674 whole entry, looked up): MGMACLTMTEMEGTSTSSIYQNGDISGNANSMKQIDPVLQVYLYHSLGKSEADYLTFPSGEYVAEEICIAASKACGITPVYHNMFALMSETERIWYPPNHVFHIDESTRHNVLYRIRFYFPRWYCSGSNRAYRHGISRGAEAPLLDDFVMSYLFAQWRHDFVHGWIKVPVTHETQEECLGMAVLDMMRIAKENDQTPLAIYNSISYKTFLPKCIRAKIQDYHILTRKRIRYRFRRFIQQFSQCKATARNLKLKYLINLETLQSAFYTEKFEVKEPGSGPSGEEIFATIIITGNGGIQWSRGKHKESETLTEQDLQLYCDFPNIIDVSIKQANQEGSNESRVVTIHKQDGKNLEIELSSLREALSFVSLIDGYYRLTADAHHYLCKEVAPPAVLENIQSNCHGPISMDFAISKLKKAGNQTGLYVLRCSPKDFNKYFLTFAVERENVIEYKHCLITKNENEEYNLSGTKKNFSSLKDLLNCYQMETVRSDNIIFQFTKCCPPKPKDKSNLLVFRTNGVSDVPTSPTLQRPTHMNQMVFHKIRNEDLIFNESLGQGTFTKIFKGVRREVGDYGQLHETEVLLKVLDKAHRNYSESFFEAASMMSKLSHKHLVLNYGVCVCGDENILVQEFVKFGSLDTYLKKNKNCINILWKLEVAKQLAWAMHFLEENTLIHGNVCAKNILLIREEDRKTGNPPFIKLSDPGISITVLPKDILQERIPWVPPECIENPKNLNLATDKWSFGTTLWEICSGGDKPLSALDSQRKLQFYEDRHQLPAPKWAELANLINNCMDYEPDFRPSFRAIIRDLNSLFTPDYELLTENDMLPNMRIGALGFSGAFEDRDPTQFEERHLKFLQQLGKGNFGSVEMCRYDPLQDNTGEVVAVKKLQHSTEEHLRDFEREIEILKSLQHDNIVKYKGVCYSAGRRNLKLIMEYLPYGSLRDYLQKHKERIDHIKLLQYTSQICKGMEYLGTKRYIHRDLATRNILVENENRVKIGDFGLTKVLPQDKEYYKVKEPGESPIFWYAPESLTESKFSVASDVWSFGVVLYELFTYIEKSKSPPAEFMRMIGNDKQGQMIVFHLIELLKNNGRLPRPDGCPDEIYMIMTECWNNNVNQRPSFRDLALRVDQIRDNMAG
Chain of human Matrix Metalloproteinase-2 (MMP2), MMP2 (gene 4313) (P08253 whole entry, looked up): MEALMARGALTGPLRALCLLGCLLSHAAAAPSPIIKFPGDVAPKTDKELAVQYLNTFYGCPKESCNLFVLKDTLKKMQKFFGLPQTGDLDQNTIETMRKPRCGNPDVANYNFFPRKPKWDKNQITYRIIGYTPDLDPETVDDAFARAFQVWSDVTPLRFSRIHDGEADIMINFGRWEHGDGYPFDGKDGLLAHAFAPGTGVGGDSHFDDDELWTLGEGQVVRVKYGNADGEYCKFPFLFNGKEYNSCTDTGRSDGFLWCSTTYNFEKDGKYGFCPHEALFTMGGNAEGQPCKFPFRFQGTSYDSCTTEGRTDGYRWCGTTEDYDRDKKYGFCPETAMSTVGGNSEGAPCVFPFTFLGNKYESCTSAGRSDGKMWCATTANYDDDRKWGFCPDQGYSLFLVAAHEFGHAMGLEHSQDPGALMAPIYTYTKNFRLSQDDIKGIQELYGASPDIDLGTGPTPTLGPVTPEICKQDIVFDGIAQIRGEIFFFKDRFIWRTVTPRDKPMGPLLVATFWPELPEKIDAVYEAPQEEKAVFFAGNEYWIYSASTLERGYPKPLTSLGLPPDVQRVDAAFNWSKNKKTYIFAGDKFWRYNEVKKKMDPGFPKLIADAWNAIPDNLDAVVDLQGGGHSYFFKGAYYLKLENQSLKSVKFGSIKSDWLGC
Chain of human c-Jun N-terminal Kinases (JNK2), MAPK9 (gene 5601) (P45984 whole entry, looked up): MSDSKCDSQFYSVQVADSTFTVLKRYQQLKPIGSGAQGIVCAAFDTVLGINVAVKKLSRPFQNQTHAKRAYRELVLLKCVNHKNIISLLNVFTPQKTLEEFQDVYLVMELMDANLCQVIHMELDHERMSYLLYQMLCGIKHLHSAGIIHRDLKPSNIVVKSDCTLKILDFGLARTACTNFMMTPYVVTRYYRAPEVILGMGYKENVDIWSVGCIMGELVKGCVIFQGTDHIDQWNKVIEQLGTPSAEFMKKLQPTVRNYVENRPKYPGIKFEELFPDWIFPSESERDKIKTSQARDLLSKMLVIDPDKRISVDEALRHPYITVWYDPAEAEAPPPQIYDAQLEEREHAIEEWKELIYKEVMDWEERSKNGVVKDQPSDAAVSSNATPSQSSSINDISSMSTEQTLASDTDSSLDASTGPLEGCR
Chain of human MAP Kinase-Activated Protein Kinase 2 (MAPKAPK2), MAPKAPK2 (gene 9261) (P49137 whole entry, looked up): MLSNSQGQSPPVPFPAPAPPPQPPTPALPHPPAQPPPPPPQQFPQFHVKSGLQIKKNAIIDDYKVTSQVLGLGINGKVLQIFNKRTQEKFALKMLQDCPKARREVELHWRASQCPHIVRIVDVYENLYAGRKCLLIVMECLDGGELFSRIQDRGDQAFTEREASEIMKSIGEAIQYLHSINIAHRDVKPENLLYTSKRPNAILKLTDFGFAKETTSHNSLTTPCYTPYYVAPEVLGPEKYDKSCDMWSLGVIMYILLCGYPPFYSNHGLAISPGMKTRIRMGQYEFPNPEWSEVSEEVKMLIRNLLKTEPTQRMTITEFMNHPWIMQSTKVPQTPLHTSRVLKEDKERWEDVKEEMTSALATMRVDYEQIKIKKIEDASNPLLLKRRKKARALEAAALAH

Regarding `CC(C)(O)c1ccc(CNC(=O)c2cccnc2Oc2ccc(F)cc2)cc1`, the result in experiment [1] was inactive.

Take `O=C(O)c1[nH]n(-c2ccc(S(=O)(=O)O)cc2)c(=O)c1N=Nc1ccc(S(=O)(=O)O)cc1`: the AC50 – broadly, the midpoint of the concentration-response curve, whichever way the signal moves – was 23.6 µM (active) in experiment [2] and 12.3 µM (active) in experiment [3].

Regarding `Cc1cc(Cc2ccc(N)c(C)c2)ccc1N`, in experiment [4], the call was inactive.

Consider `CC(C)NCC(O)c1ccc(O)c(O)c1` (stereo not given), for which the call in experiment [1] was inactive.

Take `CCCCCCCCCCCCCCCCO`: the result in experiment [1] and in experiment [5] was inactive.

For the compound `NC=O`, in experiment [6], the outcome was inactive.

Turning to `O=C1c2c(O)cccc2Cc2cccc(O)c21`, the call in experiment [7] was inactive. For the same compound, the values for the AC50 in experiment [2], in experiment [3] and in experiment [4] were 0.671 µM (active), 20.3 µM (active) and 10.2 µM (active), respectively.

As to `CCN(CC)CCOc1ccc(C(=C(Cl)c2ccccc2)c2ccccc2)cc1`, the AC50 in experiment [8] was 19.8 µM (active).

Take `O=C(O)CC(O)(CC(=O)O)C(=O)O`: the outcome in experiment [1], in experiment [5] and in experiment [6] was inactive.

Regarding `Cc1cc(SC2=C(O)C[C@@](CCc3ccc(N)cc3)(C(C)C)OC2=O)c(C(C)(C)C)cc1CO`, in experiment [1], the compound was classed as inactive.

For `O=C1NC(=O)C(c2ccccc2)(c2ccccc2)N1`, the compound was called inactive in experiment [1] and in experiment [8].

Regarding `Cc1ccc(-c2cc(C(F)(F)F)nn2-c2ccc(S(N)(=O)=O)cc2)cc1`, the call in experiment [3] and in experiment [4] was inactive.

For the compound `O=C1CCCCC1`, in experiment [6], the compound was called inactive.

Turning to `CN(C)CCCN(C)CCCN(C)C`, the compound was called inactive in experiment [3].

As to `C#CC(O)C(CC)CCCC` (stereo not given), the call in experiment [3] was inactive.

Turning to `NC(=Nc1ccccc1)Nc1ccccc1`, the call in experiment [6] was inactive.

For `C=CCCCCCCCCCCCC`, the result in experiment [6] was inactive.

As for `Cn1cnc2c1c(=O)[nH]c(=O)n2C`, the call in experiment [2] and in experiment [4] was inactive.

As for `CS(=O)(=O)c1ccc([C@@H](C[C@H]2CCC(=O)C2)C(=O)Nc2cnccn2)cc1Cl`, the outcome in experiment [6] was inactive.

On to `CCCCc1nc2cccnc2n1Cc1ccc(-c2ccccc2-c2nnn[nH]2)cc1`, for which, in experiment [6], the result was inactive. Moreover, the AC50 in experiment [2] is 24.1 µM (active).

Take `CC(C)(C)c1ccccc1`: the AC50 in experiment [2] was 19.4 µM (active).

On to `CSc1ccc(Oc2ccc(S(N)(=O)=O)cc2CN(C)C)cc1C`, for which the AC50 in experiment [4] is 9.97 µM (active).

As to `O=C(N[C@@H](c1ccccc1)[C@@H]1CCCCN1)c1cccc(C(F)(F)F)c1Cl`, in experiment [8], the compound was called inactive.

Take `O=C(O)c1cccnc1`: the compound was classed as inactive in experiment [6].

The record behind these values is PubChem BioAssay (EPA / NIEHS).
